Assay outcomes (PubChem)
TDP1 cell noCPT = qHTS for Inhibitors of human tyrosyl-DNA phosphodiesterase 1 (TDP1): qHTS in cells in absence of CPT; DT40 Tdp1-/- hTDP1 cells, no CPT, ATP luminescence, 48 h; Potency, µM (top dose mostly 46.2 µM), without a hit: at the highest dose activity change, negative = growth inhibition, most hits filed as inhibitors; 420,000 tested, 15% active; further: nearly all actives have a fitted effect of over 55% in size
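Luminescent ATP content (CellTiter-Glo) served as the growth readout. Knockout chicken DT40 cells expressing human TDP1 were exposed to compounds without camptothecin for a minimum 48 hr at 37 °C.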
ELG1 DNA repair = inhibitors of ELG1-dependent DNA repair in HEK293T cells | HEK293T ELG1-luciferase reporter, luminescence, 16 h; DNA damage induced by 5-fluorouridine | AID 504467 | 330,000 tested, 2.3% active | Potency, µM (highest dose often 46.1 µM), without a hit: top-dose activity change, negative = inhibition, usual class: inhibitors; further: nearly all actives have a fitted effect of over 55% in size
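Overnight (16 hr) co-exposure of 2,000 cells/well to 5-fluorouridine and compound at 37 °C preceded detection. Luciferase was quantified via ONE-Glo luminescence; loss of signal denotes inhibition.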
12-LOX inh = blocks human arachidonate 12S-lipoxygenase | P18054 | AID 1671190 | Potency, µM (highest dose often 108 µM), for the others: top-dose activity change, negative = inhibition, actives largely listed as inhibitors | 580,000 tested, 1.1% active | purified 12hLO, xylenol orange hydroperoxide absorbance
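Purified human 12hLO (150 nM final) in 25 mM Hepes, 0.01% Triton X-100, pH 7.0 was preincubated 15 min at room temperature with compound. Then 40 uM arachidonic acid was added, 30 min. Hydroperoxide was read by Fe-XO absorbance ratio 573/405 nm.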
RORgamma inh = ROR gamma (mouse) transcription inhibition. P51450. Drosophila S2 Gal4-RORgamma UAS-luciferase reporter, 20 h. Potency, µM (highest dose often 53.6 µM), without a hit: at the top dose activity change, negative = inhibition, usual class: inhibitors. 310,000 tested, 5.4% active. AID 2551; further: nearly all actives have a fitted effect of over 60% in size
Target sequence (P51450 whole entry, looked up, the tested form may be a part): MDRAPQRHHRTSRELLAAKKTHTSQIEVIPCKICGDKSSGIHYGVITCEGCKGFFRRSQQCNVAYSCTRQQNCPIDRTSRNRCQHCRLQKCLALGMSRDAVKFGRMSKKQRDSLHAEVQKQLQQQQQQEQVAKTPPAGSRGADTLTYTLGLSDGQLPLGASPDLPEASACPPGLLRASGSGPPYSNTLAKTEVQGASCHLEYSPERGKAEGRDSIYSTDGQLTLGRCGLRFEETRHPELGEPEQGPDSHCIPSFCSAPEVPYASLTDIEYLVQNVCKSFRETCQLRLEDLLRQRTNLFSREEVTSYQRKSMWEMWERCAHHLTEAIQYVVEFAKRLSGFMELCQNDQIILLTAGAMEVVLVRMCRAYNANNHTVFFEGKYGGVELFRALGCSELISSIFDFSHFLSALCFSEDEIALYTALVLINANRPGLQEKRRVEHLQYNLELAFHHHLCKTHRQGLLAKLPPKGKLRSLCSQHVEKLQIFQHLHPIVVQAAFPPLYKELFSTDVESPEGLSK
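Compounds are pin-transferred onto Drosophila Schneider cells expressing a copper-inducible Gal4–ROR gamma transactivation domain fusion. After 1 hr, copper sulfate is added to 700 uM final; luciferase is read 20 hr later.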
TDP1 cell CPT = growth inhibition of DT40 Tdp1-/-;hTDP1 cells with camptothecin (screen for TDP1 inhibitors); AID 686979; chicken DT40 Tdp1-/-;hTDP1 cells + 20 nM CPT, ATP luminescence, 48 h; 420,000 tested, 12% active; Potency, µM (titrated, usually from 46.2 µM), for the others: at the top dose activity change, negative = growth inhibition, actives largely listed as inhibitors; further: nearly all actives have a fitted effect of over 55% in size
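Cell growth measured by CellTiter-Glo luminescence after a minimum 48 h, 37 C compound exposure with 20 nM CPT in Tdp1-knockout DT40 cells stably expressing hTDP1, seeded 400/well; qHTS titration format.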
Gal4-VP16 FLuc = Gal4-VP16 reporter inhibition counter-screen; Drosophila S2 Gal4-VP16 UAS-luciferase, luminescence, 20 h; Potency, µM (top dose mostly 53.6 µM), inactives show top-dose activity, negative = inhibition, actives largely listed as inhibitors; 310,000 tested, 3.5% active;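 further: Gal4-VP16 expression switched on by copper sulfate through the metallothionein promoter; nearly all actives have a fitted effect of over 50% in size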
* hit, by the source's call; ? = inconclusive; . = no result given; [ ] = dose if it differs, or a comment. This is a sample that favours compounds with a hit; in the whole collection about 15% have one here. The call rests on the fitted dose curve; in most records, active means well fitted curve in the direction sought with a large enough effect; inconclusive means small, poorly fitted or top-dose-only effect, or another doubt; inactive means no such curve, though single readings can be large; an effect the other way counts as inactive or inconclusive. On the % scale 0 is the no-effect control and ±100 the full control effect; potency means the concentration at half of the fitted maximal effect.

SMILES	TDP1 cell noCPT	ELG1 DNA repair	12-LOX inh	RORgamma inh	TDP1 cell CPT	Gal4-VP16 FLuc
COc1ccc(NS(=O)(=O)c2ccc(OCC(=O)N3CCOCC3)cc2)cc1	?	17.1%	0.9%	43.7%	-27.5%	-11.2%
O=C(c1ccccc1)N(Cc1ccc2[nH]ccc2c1)C1CC1	.	.	-1.4%	.	.	.
COCCNc1ncnc2c1CN(C1CCCC1)C(=O)CN2C	.	.	0.2%[6.33 µM]	.	.	.
Cc1ccccc1NC(=O)Nc1ccc(C(F)(F)F)cc1	8.2µM*	?	-15.1%	-2.9%	9.2µM*	-26.2%
Cc1ccc(CS(=O)Cc2ccc(C(=O)N3CCN(c4ccccn4)CC3)o2)cc1 (stereo not given)	?	-19.5%	0.2%	12.9%	20.6µM*	0.0%
COC(=O)c1c[n+]([O-])ccc1OC	-23.6%	.	.	.	-13.4%	.
COc1ccc(N2CCN(C(=O)CCCN3C(=O)c4cccc5cccc(c45)C3=O)CC2)cc1	16.4µM*	10.3µM*	-40.5%	-1.9%	?	-7.9%
CCCCNc1ccc2c3c(cccc13)C(=O)N(CCCC)C2=O	20.6µM*	?	0.0%	15.0%	25.9µM*	-0.3%
O=C(COc1ccc(C(=O)c2ccccc2)cc1)OCCOc1cccc(Cl)c1	.	.	-20.0%	.	.	.
CC(C)(C)C(=O)NC(=S)N1CCOCC1	-3.2%	0.6%	-3.6%	-24.3%	5.5%	-10.9%
Cc1ccccc1NC1c2ccccc2C(=O)N1Cc1ccco1 (stereo not given)	-30.4%	2.1%	-15.0%	-0.7%	-8.3%	?
CC(C)(C)C(=O)Nc1ccc2c(c1)OCCOCCOc1cc(NC(=O)C(C)(C)C)ccc1OCCOCCO2	-29.1%	7.3µM*	9.7%	27.4%	-9.4%	-8.3%
CC(C)OCCCNc1sc(S(=O)(=O)c2ccccc2)nc1S(=O)(=O)c1ccc(Cl)cc1	18.4µM*	.	4.7%	.	?	.
O=S(=O)(Nc1nc2ccccc2nc1NCc1ccc(F)cc1)c1ccc(F)cc1	.	.	1.6%	.	.	.
O=C1N(Cc2cccc(Cl)c2)C[C@@H]2C[C@@H](c3cccc4ncccc34)N3CCC[C@@]123	23.1µM*	?	?	24.0%	23.1µM*	-2.6%
O=c1c2ccccc2nc2c3ccccc3c(NCCO)nn12	?	-5.4%	-6.9%	-20.1%	13µM*	1.6%
CCN(CC)C(=O)Cn1cnc2sc(C(=O)N3CCN(c4ccc(OC)cc4)CC3)c(C)c2c1=O	?	-9.6%	6.5%	14.5%	-8.5%	0.4%
O=C(O)c1ccc(COc2ccc(Cl)cc2Cl)cc1	.	.	-1.9%	.	.	.
CC(Sc1nnc(-c2ccccc2)c(-c2ccccc2)n1)C(=O)N1CCc2ccccc21 (stereo not given)	16.4µM*	-2.5%	-17.3%	2.24µM*	?	11.2µM*
CC(N(C)CC(=O)NC(C)(C#N)C(C)C)C(C)(C)C (stereo not given)	.	.	-23.4%	.	.	.
Cc1ccc(SCC(=O)Nc2ccc3oc(-c4ccc(F)cc4)nc3c2)cc1	?	.	-11.3%	.	?	.
O=C(Cn1c(=O)n(Cc2ccc(F)cc2)c(=O)c2sccc21)NCc1ccco1	.	.	96.5%	.	.	.
CSc1ccc(CNC(=O)c2ccc3c(c2)N(C)C(=O)C2CCCCN32)cc1 (stereo not given)	?	.	-21.3%	.	?	.
Cc1ccsc1/C=N/NC(=O)c1nnn(-c2nonc2N)c1C	-1.6%	2.7%	-1.3%	?	-0.1%	?
COc1ccccc1CCCNC(=O)C1CCC(=O)N(CCc2cccc(F)c2)C1 (stereo not given)	18.4µM*	3.7%	4.0%	20.1%	?	11.0%
SMILES	TDP1 cell noCPT	ELG1 DNA repair	12-LOX inh	RORgamma inh	TDP1 cell CPT	Gal4-VP16 FLuc
Cc1cc(C(C)(C)c2ccc(OC(=O)c3ccccc3F)c(C)c2)ccc1OC(=O)c1ccccc1F	.	.	8.3%	.	.	.
CCOc1ccc(C(=O)Nc2ncn[nH]2)cc1	-2.3%	?	-5.9%	-26.7%	14.8%	0.2%
CCCC1=C(C(=O)OCC)C(c2cc(Cl)cc(OC)c2OCC(=O)OCC)NC(=O)N1 (stereo not given)	23.1µM*	?	-1.8%	24.1%	?	4.0%
Cc1ccc(CN2CCC[C@]3(N[C@H](c4ccc(C(F)(F)F)cc4)[C@@H]4C(=O)N(Cc5ccccc5)C(=O)[C@@H]43)C2=O)cc1	20.6µM*	.	8.91µM*	.	20.6µM*	.
CN(C)c1ccc(/C=C/c2ccnc3ccccc23)cc1	15.8µM*	.	.	.	?	.
CCCCC(CC)CNC(=O)c1[nH]c(C)c(C(C)=O)c1C (stereo not given)	23.1µM*	?	157.8%	32.2%	?	4.9%
COc1ccccc1CC(=O)NC(c1cccs1)C1CCCC1 (stereo not given)	.	.	20.6%	.	.	.
COCCn1c2c(c(=O)n1-c1ccccc1)CCN(C(=O)c1cc3ccccc3[nH]1)C2	.	.	-2.2%[176 µM]	.	.	.
COc1ccc(C(C)=O)cc1CSC(=N)N	-25.7%	2.7%	0.1%	22.6%	?	?
COc1ccc(CCNC(=O)c2cc(S(=O)(=O)N3CCC4(CC3)OCCO4)ccc2F)cc1OC	23.1µM*	9.2µM*	5.0%	16.6%	?	3.5%
O=C(Cn1cccc1-c1nc(-c2ccc3c(c2)OCO3)no1)Nc1ccc(Cl)cc1	.	.	-8.2%	.	.	.
CC(C)c1ccc(NC(=O)c2cc(S(=O)(=O)NC3CCCCC3)ccc2F)cc1	18.4µM*	.	2.4%	.	16.4µM*	.
O=C(c1ccc2c(c1)C(=O)N(CCCO)C2=O)c1ccc2c(c1)C(=O)N(CCCO)C2=O	-12.3%	-1.1%	14.2%	-9.4%	25.9%	4.9%
COc1cc2ccccc2cc1C(=O)Nc1cccc(-c2nc3cc(C)c(C)cc3o2)c1	14.6µM*	.	-21.8%	.	?	.
O=C(Nc1ccc(CN2CCS(=O)(=O)CC2)cc1)c1ccc(F)cc1	4.4%	?	0.0%	9.7%	0.3%	-14.8%
COc1ccc(C2Cn3nnc(-c4noc(CCc5ccccc5)n4)c3CO2)cc1 (stereo not given)	.	.	15.8%	.	.	.
Cc1cccc(NS(=O)(=O)c2cccc(C(=O)N3CCN(S(=O)(=O)c4ccccc4)CC3)c2)c1	?	-14.8%	8.5%	.	?	.
CCN(CC)CCCn1c(=S)[nH]c2cc(Cl)ccc2c1=O	-13.5%	14.8%	?	10µM*	-22.3%	-21.6%
CN(Cc1ccccc1)S(=O)(=O)c1ccc(Cl)c(C(=O)NCCCN2CCCC2=O)c1	16.4µM*	.	2.1%	.	?	.
O=C(Cc1coc2ccc3ccccc3c12)OC[C@@H]1CCCO1	.	.	4.9%	.	.	.
c1ccc(CCC2CCCCN2Cc2nc(-c3ccc4c(c3)OCO4)no2)nc1 (stereo not given)	20.6µM*	?	0.4%	-0.7%	16.4µM*	19.2%
